# HEK cytotox: HEK 293 cell cytotoxicity; HEK 293 viability, ATP luminescence (CellTiter-Glo), 48-72 h; Potency, µM (titrated, usually from 115 µM), actives largely listed as inhibitors; 6.6% of 94,000 active; note: nearly all actives have a fitted effect of over 60% in size
#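 HEK 293 cells at 250 cells/well were exposed to compounds by pintool transfer for 48 or 72 hr at 37 degree Celsius, 5% CO2. Viability was read as ATP-coupled luminescence with CellTiter-Glo after 10 min at room temperature.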
# hNpr1 antagonist: blocks ANP-stimulated signaling of human Npr1 receptor; P16066; Potency, µM (highest dose often 46.3 µM), most hits filed as inhibitors; 1.6% of 76,000 active; HEK293 hNpr1 GloSensor cGMP, ANP-stimulated luminescence; calls by dose curve; note: nearly all actives have a fitted effect of over 60% in size
#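 HEK293 cells stably expressing human Npr1 and cGMP GloSensor pGS-40F, loaded 2 h with 2% GloSensor reagent, given compound 30 min at room temperature. Luminescence read before and 20 min after 0.1 nM hNppA.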
# GPT2 inhibitor: GPT2 alanine aminotransferase inhibition. Q8TD30. Recombinant GPT2, coupled pyruvate oxidase/HRP Amplex Red fluorescence. Potency, µM (top dose mostly 57.7 µM), hits mostly inhibitors. 0.25% of 100,000 active; note: nearly all actives have a fitted effect of over 60% in size
# Target sequence (Q8TD30 whole entry, looked up): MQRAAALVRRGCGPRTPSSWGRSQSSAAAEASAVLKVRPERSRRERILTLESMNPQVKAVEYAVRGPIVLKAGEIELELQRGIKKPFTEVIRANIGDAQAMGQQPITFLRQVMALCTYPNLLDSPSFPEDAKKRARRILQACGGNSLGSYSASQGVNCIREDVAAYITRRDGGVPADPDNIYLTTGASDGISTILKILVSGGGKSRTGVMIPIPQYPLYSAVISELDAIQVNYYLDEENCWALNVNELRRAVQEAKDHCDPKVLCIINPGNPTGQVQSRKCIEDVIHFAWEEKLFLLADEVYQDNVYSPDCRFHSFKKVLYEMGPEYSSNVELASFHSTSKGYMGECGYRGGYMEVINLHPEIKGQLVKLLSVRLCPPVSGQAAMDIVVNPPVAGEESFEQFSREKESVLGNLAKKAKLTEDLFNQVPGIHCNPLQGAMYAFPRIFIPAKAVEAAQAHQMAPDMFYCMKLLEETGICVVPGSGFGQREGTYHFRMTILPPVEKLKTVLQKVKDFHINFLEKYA
#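 Fluorescence of coupled pyruvate oxidase/HRP/Amplex Red system (50uM Amplex, 30 min, dark) reports pyruvate formed by GPT2. Enzyme reaction: 10ng/uL GPT2, 2mM L-alanine, 250uM a-KG, 30 min room temperature, pH 7.5; 50uM AOA control.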
# NIH3T3 tox: kills NIH 3T3 cells | Potency, µM (series often up to 96.7 µM), actives largely listed as inhibitors | 4.3% of 94,000 active | NIH 3T3 viability, CellTiter-Glo ATP luminescence, 48-72 h; note: nearly all actives have a fitted effect of over 55% in size
#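 Mouse fibroblast NIH 3T3 cells, 400 per well, received compound via pintool and were incubated for 48 or 72 hr prior to CellTiter-Glo ATP luminescence measurement.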
# FLuc inh-1: Photinus pyralis luciferase inhibition; P08659; purified P. pyralis luciferase, luminescence, biochemical; Potency, µM (series often up to 115 µM), usual class: inhibitors; 2.5% of 76,000 active; note: nearly all actives have a fitted effect of over 65% in size
#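 Inhibitors were tested against purified firefly luciferase in a biochemical, low-substrate format (both substrates at 10uM) and luminescence measured with a CCD imager.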
# FLuc SDR no ATP: firefly luciferase binding stabilization, ATP absent; Potency, µM (titrated, usually from 32.7 µM), most hits filed as activators; 7.8% of 1,300 active; shares compounds with FLuc inh-1; Purified FLuc-C-HiBiT, Nano-Glo HiBiT luminescence, no ATP; note: nearly all actives have a fitted effect of over 55% in size
# FLuc SDR ATP: binders stabilizing firefly luciferase, plus ATP; purified FLuc-C-HiBiT + ATP, HiBiT complementation luminescence; shares compounds with FLuc inh-1; 8.7% of 1,300 active; AID 1963319; Potency, µM (doses to about 32.7 µM), actives largely listed as activators;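 note: signal reports ligand binding via conformational change of the enzyme rather than luciferase catalysis; nearly all actives have a fitted effect of over 55% in size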
# FLuc inh-2: firefly luciferase enzyme inhibition; shares compounds with FLuc inh-1; purified FLuc-C-HiBiT enzyme, luciferin luminescence; Potency, µM (highest dose often 32.7 µM), most hits filed as inhibitors; 42% of 1,300 active; note: nearly all actives have a fitted effect of over 70% in size
# Numbers stand for hits; – = inactive; ? = inconclusive; · = not tested or not shown. Sampled rows, rich in hits. Any-hit rate of the full collection: about 10%. Unless noted, calls come from the whole dose curve; as a rule, active = well fitted curve in the direction sought with a large enough effect; inconclusive = small, poorly fitted or top-dose-only effect, or another doubt; inactive = no such curve, though single readings can be large; an effect the other way counts as inactive or inconclusive.
SMILES,HEK cytotox,hNpr1 antagonist,GPT2 inhibitor,NIH3T3 tox,FLuc inh-1,FLuc SDR no ATP,FLuc SDR ATP,FLuc inh-2
COc1ccccc1NC(=O)Nc1cccc(-c2ccc(N3CCOCC3)nn2)c1,?,?,–,?,1.41µM,?,?,3.13µM
CCC(=O)Nc1cnc(-c2ccc(C)cc2)nc1,–,?,–,–,3.16µM,?,?,8.81µM
Cc1ccc(C(=O)N[C@H]2CO[C@H]3[C@@H]2OC[C@@H]3Nc2nccc(-c3cccs3)n2)cc1,–,–,–,–,–,·,·,·
CC1(C)C(=O)N(CCOc2ccccc2)[C@H]2CN(Cc3ccc4c(c3)CCO4)C[C@@H]2[S+]1(=O)[O-],?,–,–,?,–,·,·,·
COc1cccc(CN2CCOC3(CCN(Cc4ccc5[nH]ccc5c4)CC3)C2=O)c1,?,–,–,?,–,·,·,·
O=C(Nc1cnc(-c2cccc(Cl)c2)nc1)c1ccsc1,–,–,–,–,?,·,·,·
Cc1cccc(-c2cccc(CN3CCCC(C(=O)NCC4CC4)C3)c2)c1 (centres undefined),?,·,–,?,·,·,·,·
COc1ccc(Cc2nc3nccc(-c4cc(OC)c(OC)c(OC)c4)n3n2)cc1,?,–,–,?,–,·,·,·
COc1ccc(CCNC(=O)c2ccc3nnc(-c4ccc(Cl)cc4)n3c2)cc1,–,·,–,–,·,·,·,·
COc1ccc(-c2cn3nc(SCC(=O)Nc4cc(C)cc(C)c4)ccc3n2)cc1,·,·,·,·,·,–,–,?
COc1ccc(C(=O)Nc2noc3ccccc23)cc1,·,·,·,·,·,9.89µM,3.13µM,0.881µM
CCOc1ccccc1CN1CCC(Cc2ccc(C(=O)N3CCOCC3)cc2)CC1,?,–,–,?,–,·,·,·
O=C(CCc1ccccc1)N1CCCCCC1c1nnc(-c2ccccc2)o1 (centres undefined),?,?,–,?,?,·,·,·
Cc1ccc(NCc2nc3ccccc3n2CCOc2ccccc2)cc1,·,·,·,·,·,–,–,?
Cc1ccc2oc(C(=O)Nc3cccc(-c4nc5ccccc5s4)c3)c(C)c2c1,·,·,·,·,·,–,?,?
COc1cccc(-c2cccc(C(=O)N3CCCC3C(=O)N3CCN(C)CC3)c2)c1 (centres undefined),–,·,·,–,·,·,·,·
CCN1CCN(C(=O)Cn2c(C)ccc(NC(=O)Nc3ccc(C)cc3)c2=O)CC1,–,–,–,–,4.47µM,?,?,4.95µM
Cc1ccc(-c2cc(N)n(-c3ccc(C)cc3)n2)cc1,·,·,·,·,·,–,–,?
Cc1cccc(NC(=O)c2ccc(-c3ccccc3)s2)c1,·,·,·,·,·,–,–,2.79µM
CCOc1cc(C(=O)Nc2ccc(-c3nc4ccccc4s3)cc2Cl)cc(OCC)c1OCC,·,·,·,·,·,–,–,?
O=C(c1ccc(F)cc1)N1CCCC(C(=O)N2CCC(N3CCOCC3=O)CC2)C1 (centres undefined),–,·,–,–,·,·,·,·
O=C(COc1ccccc1)N1CCCCCC1c1nc(-c2ccncc2)no1 (centres undefined),?,·,–,–,·,·,·,·
O=C1c2cnc(-c3cccc(F)c3)nc2OCCN1c1ccccc1,100µM,–,–,?,0.891µM,?,?,14.3µM
Cn1ncc2c(C(=O)NCC(F)F)cc(-c3cccc(C(F)(F)F)c3)nc21,–,·,·,–,·,·,·,·
Cc1ccc2sc(-c3ccc(N)cc3)nc2c1,·,·,·,·,·,3.1µM,?,0.28µM
CCOc1ccccc1NC(=O)N1CCC2(CC1)CC(Cc1nc(-c3ccncc3)no1)CCO2 (centres undefined),?,–,–,?,–,·,·,·
Cc1ccc(C)c(N2CCN(C(=O)c3ccc(NC(=O)c4nsc5ccccc45)cc3)CC2)c1,·,·,·,·,·,–,?,?

# Screening data: PubChem BioAssay, National Center for Advancing Translational Sciences (NCATS)
